A number with no mark means an inactive call.
Tested on: Vero E6 infected with SARS-CoV-2
Experiment: inhibition of SARS-CoV-2 cytopathic effect; higher = more antiviral protection, active = above 15
Settings: 48 h

Structure (SMILES)	inhibition of SARS-CoV-2 cytopathic effect (1 nM) [%]	inhibition of SARS-CoV-2 cytopathic effect (8.33 nM) [%]	inhibition of SARS-CoV-2 cytopathic effect (100 nM)	inhibition of SARS-CoV-2 cytopathic effect (833.33 nM)	inhibition of SARS-CoV-2 cytopathic effect (10000 nM)
CN(C(=O)CCCOc1ccc2[nH]c(=O)ccc2c1)C1CCCCC1 [cilostamide]	0.62	1.01	-0.1%	0.52%	-0.25%
CNC(=O)c1ccc(N2C(=S)N(c3cnc(C#N)c(C(F)(F)F)c3)C(=O)C23CCC3)cc1F [apalutamide]	0.94	1.02	1.33%	0.68%	1.02%
O=S(=O)(O)CCS [mesna]	2.64	4.29	1.16%	5.57%	0.95%
N[C@@H](C(=O)N[C@@H]1C(=O)N2C(C(=O)O)=C(Cl)CC[C@H]12)c1ccccc1 [loracarbef]	7.18	4.02	2.95%	1.17%	5.45%
CNCC(O)c1ccc(O)c(O)c1 (racemic) [DL-Adrenaline]	1.39	-1.53	1.56%	-2.05%	-1.47%
Nn1cnc2cc3ccccc3cc2c1=O [centazolone]	-0.59	0.85	0.4%	-1.41%	0.93%
Cc1[nH]cnc1-c1ccc(Cl)cc1 [lofemizole]	-0.61	-0.4	150% (active)	0.04%	-0.36%
O=C(O)c1nc(=O)[nH]c(=O)[nH]1 [oxonic-acid]	-6.02	-2.79	1.25%	0.64%	-0.52%
N#C[C@@H]1CCCN1C(=O)CNC12CC3CC(CC(O)(C3)C1)C2 [vildagliptin]	0.17	-0.28	-0.35%	-0.2%	1.3%
C=C(NC(=O)C(=C)NC(=O)c1csc(C2=N[C@@H]3c4csc(n4)[C@H]4NC(=O)c5csc(n5)[C@H]([C@](C)(O)[C@@H](C)O)NC(=O)[C@H]5CSC(=N5)/C(=C/C)NC(=O)[C@H]([C@@H](C)O)NC(=O)c5csc(n5)[C@]3(CC2)NC(=O)[C@H](C)NC(=O)C(=C)NC(=O)[C@H](C)NC(=O)[C@H]([C@@H](C)CC)N[C@@H]2C=Cc3c([C@H](C)O)cc(nc3[C@H]2O)C(=O)O[C@@H]4C)n1)C(N)=O [thiostrepton]	-2.64	-1.12	-4.03%	1.58%	7.51%
CCCCCCCCCC(=O)OC1(c2ccc(Cl)cc2)CCN(CCCC(=O)c2ccc(F)cc2)CC1 [haloperidol-decanoate]	0.13	0.37	-2.1%	-0.9%	-1.91%
COc1ccc2c(c1)CN(C)CC2c1ccc(Cl)c(Cl)c1 (stereo not given) [diclofensine]	3.38	2.5	-1.16%	3.57%	1.83%
CCOc1c2c(c(OCC)c3ccccc13)C(=O)N(c1ccc(CC(=O)NS(=O)(=O)c3ccccc3)cc1)C2	2.87	0.35	0.73%	-1.03%	0.05%
Cc1ccc(NC2=CC(=O)c3sc(C)nc3C2=O)cc1 [ryuvidine]	1.42	4.18	4.56%	6.56%	-20.4%
O=C1c2ccccc2C(=O)C1c1ccc(Cl)cc1 [chlorindione]	-5.54	-6.24	-3.27%	0.64%	0.34%
CC[C@H](NC(=O)c1c(O)c(-c2ccccc2)nc2ccccc12)c1ccccc1 [talnetant]	-0.24	0.6	-1.02%	-1.22%	2.11%
CC(C)c1cc(CNc2nc(Nc3cc(C4CC4)[nH]n3)cc(N3CCN(C)CC3)n2)on1	0.13	1.15	0.48%	-4.78%	-15%
COC[C@H](NC(=O)c1cnc(C)s1)C(=O)N[C@@H](COC)C(=O)N[C@@H](Cc1ccccc1)C(=O)[C@@]1(C)CO1 [oprozomib]	0.33	3.66	38.6% (active)	34.5% (active)	24.7% (active)
CC(NCCc1ccc(O)cc1)C(O)c1ccc(O)cc1 (stereo not given) [ritodrine]	0.34	-0.09	1.29%	-2.19%	-1.02%
CC(C)(CO)c1cc2cc(NC(=O)C3(c4ccc5c(c4)OC(F)(F)O5)CC3)c(F)cc2n1C[C@@H](O)CO [tezacaftor]	0.35	0.97	-1.35%	1.62%	0.29%

Structure (SMILES)	inhibition of SARS-CoV-2 cytopathic effect (1 nM) [%]	inhibition of SARS-CoV-2 cytopathic effect (8.33 nM) [%]	inhibition of SARS-CoV-2 cytopathic effect (100 nM)	inhibition of SARS-CoV-2 cytopathic effect (833.33 nM)	inhibition of SARS-CoV-2 cytopathic effect (10000 nM)
O=c1nc2ccccc2c2n1CC(CN1CCN(c3ccccc3)CC1)N2 (stereo not given)	3.05	5.11	2.83%	4.08%	5.46%
CCC(=O)OCN1C(=O)C=CC1=O	-0.55	0.83	0.41%	1.73%	1.22%
CCOc1ccc2nc3cc(N)ccc3c(N)c2c1 [ethacridine-lactate-monohydrate]	-0.84	0.62	0.77%	-1.28%	0.22%
Cc1cccc(N(C)C(=S)Oc2ccc3ccccc3c2)c1 [tolnaftate]	-0.91	0.08	-1.72%	1.03%	3.31%
Cc1cccc(Cc2c[nH]cn2)c1C [detomidine]	-2.36	-0.01	1.67%	-2.3%	2.25%
NC(=O)NCCN1CCN(c2cccc(C(F)(F)F)c2)CC1 [fluprazine]	1.46	1.13	-1.67%	-1.94%	-2.06%
CCCCCNC(=N)N/N=C/c1c[nH]c2ccc(OC)cc12 [tegaserod]	-2.52	-0.54	-3.2%	-3.82%	-1.44%
Cc1ccc2nc(NCCN)c3ncc(C)n3c2c1	-1.03	-0.71	-2.54%	0.69%	-11.4%
N[C@@H](Cn1ccc(=O)n(Cc2ccccc2C(=O)O)c1=O)C(=O)O	1.86	3.68	-0.19%	1.26%	-0.16%
O=C(O)c1ccccc1C(=O)Nc1ccc(S(=O)(=O)Nc2nccs2)cc1 [phthalylsulfathiazole]	-0.6	1.91	1.2%	1.78%	-0.84%
CC(C)[C@H]1c2ccc(F)cc2CC[C@@]1(CCN(C)CCCc1nc2ccccc2[nH]1)OC(=O)C1CC1	1.78	2.76	7.24%	-2.65%	-19.3%
CC(=O)N1CCN(c2ccc(OC[C@@H]3CO[C@@](Cn4ccnc4)(c4ccc(Cl)cc4Cl)O3)cc2)CC1 (racemic) [ketoconazole]	-0.87	-0.69	-1.88%	0.35%	1.61%
O=C(O)C(=O)O.[NH-][C@@H]1CCCC[C@H]1[NH-].[Pt+2] [oxaliplatin]	1.5	1.96	10.3%	-2.36%	1%
OC(CCN1CCCCC1)(c1ccccc1)C1CC2C=CC1C2 (stereo not given) [biperiden]	0.1	-0.07	0.23%	-2.88%	-2%
Nc1nc(OCC2CCCCC2)c2nc[nH]c2n1	1.06	0.95	-3.55%	1.35%	-1.27%
Cc1[nH]c2ccc(Cl)cc2c1C1=CCNCC1	0.44	2.01	-0.51%	1.48%	10.1%
CC(=O)OCC(=O)[C@H]1CC[C@H]2[C@@H]3CC[C@H]4C[C@H](O)CC[C@]4(C)[C@H]3C(=O)C[C@]12C [alfadolone-acetate]	3.28	3.18	2.11%	1.64%	-4.57%
O=C1C=CC[C@@H]2[C@H]3CCCN4CCC[C@@H](CN12)[C@@H]34 [sophocarpine]	-8.47	-10.7	-12.4%	-12.3%	-13.3%
CCC1=C[C@@H]2CN3CCc4c([nH]c5ccccc45)[C@@](C(=O)OC)(C2)[C@@H]13 [catharanthine]	0.42	0.35	0.47%	0.93%	2.81%
